Shown are actives, neighbours in structure and some others; about 9.1% of the full set was active somewhere.
M1 ag – M1 muscarinic receptor agonism | CHO-M1 cells, Fluo-4 calcium fluorescence, agonist mode; hits give high values | B-score at 10 µM | 3% of 64,000 active | AID 626;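 active = fluorescence rise, raw or as B-score row- and column-corrected plate score, outside the 99.7% band of its plate's samples, either direction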
M1 antagonist – M1 muscarinic receptor (rat) antagonism; B-score at 10 µM; CHO-M1 cells, Fluo-4 calcium, ACh EC80 antagonist mode; hits give low values; P08482; 3.4% of 64,000 active;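 active = calcium fluorescence response, raw or row-and-column corrected B-score, differing from the plate sample mean either way at a set confidence level, mostly lower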
mHtt clearance – compounds clearing mutant huntingtin protein; HeLa Exon1htt(103Q)mCFP, aggregate imaging; zero = plate's median compound well; inhibition, % at 1.5 µM; 0.42% of 47,000 active; AID 853;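 active = inhibition of aggregate fluorescence above about 70%, also judged a hit by eye on the cell image, limit read from the data, passing the limit was not always enough; inconclusive = no rule stated for this call; inactive = not judged a hit on image review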;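 note: cells exposed to compound for three days before fixation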
D1 allo mod – allosteric modulators of human D1 dopamine receptor. P21728. HEK293 D1, CRE-luciferase, dopamine EC30 potentiation; actives deviate in either direction. B-score at 10 µM. 5.9% of 58,000 active. AID 641;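 active = luminescence count or its row- and column-corrected plate score outside the 99.7% band of the plate's sample wells, on either side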
Target sequence (P21728 whole entry, looked up): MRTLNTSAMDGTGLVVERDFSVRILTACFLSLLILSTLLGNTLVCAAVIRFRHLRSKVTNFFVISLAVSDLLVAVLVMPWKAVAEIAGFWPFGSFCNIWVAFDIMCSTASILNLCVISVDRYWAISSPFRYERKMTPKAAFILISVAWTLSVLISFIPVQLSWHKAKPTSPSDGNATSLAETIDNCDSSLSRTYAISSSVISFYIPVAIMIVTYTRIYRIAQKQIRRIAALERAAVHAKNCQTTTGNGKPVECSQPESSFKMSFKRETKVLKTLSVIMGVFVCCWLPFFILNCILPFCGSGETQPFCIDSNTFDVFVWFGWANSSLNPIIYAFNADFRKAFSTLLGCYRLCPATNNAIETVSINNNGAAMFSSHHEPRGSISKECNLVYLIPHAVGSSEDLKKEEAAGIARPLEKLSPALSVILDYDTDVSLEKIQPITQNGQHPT
M1 agonist conf – rat M1 muscarinic agonism, confirmation | shares compounds with M1 ag | CHO-M1 cells, Fluo-4 calcium fluorescence, agonist mode; actives lie on both sides | fluorescence change (max-min) at 10 µM | 19% of 1,700 active | AID 1488;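 active = fluorescence change differs from the solvent-only DMSO control mean at a set confidence level in both duplicate runs; inconclusive = differs from solvent-only control mean in just one of two runs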;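 note: an EC20 dose of acetylcholine follows compound addition during the same imaging run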
M4 ag counter – activates rat M4 receptor in counter-screen for M1 agonists; shares compounds with M1 ag; CHO M4/Gqi5 cells, Fluo-4 calcium fluorescence, agonist mode; actives lie on both sides; fluorescence change (max-min) at 10 µM; 9% of 1,700 active;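 active = fluorescence change differing from the plate's solvent-only control wells at 99.7% confidence in both duplicates, whether higher or lower; inconclusive = differs from solvent controls in only one of two duplicates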
Large screens that a line does not name were inactive (follow-up assays come after a bar, where shown).

Cc1ccc(-c2nnc(N3CCN(c4ccccn4)CC3)c3ccccc23)cc1	M1 ag 2, M1 antagonist -3.5 | M1 agonist conf inconclusive | M4 ag counter inactive
Cc1ccc(C(O)c2nc3ccccc3n2C(C)C)cc1 (configuration not stated)	none (no result: D1 allo mod)
COc1cc(C2Nc3ccc4ncccc4c3C3=C2C(=O)CCC3)ccc1O (configuration not stated)	none (no result: mHtt clearance)
COc1ccc(S(=O)(=O)C(C#N)c2nc3ccccc3nc2N2CCC(C)CC2)cc1 (configuration not stated)	M1 ag 3.95 (no result: mHtt clearance) | M1 agonist conf inconclusive | M4 ag counter inactive
CCOC(=O)c1sc2nc3c(cc2c1N)COC(C(C)C)C3 (configuration not stated)	none (no result: M1 ag, M1 antagonist, D1 allo mod)
Cn1c(SCC(=O)NCc2ccccc2)nnc1C1CC1	none (no result: D1 allo mod)
Cc1csc(SCC(=O)Nc2cc(C(C)(C)C)nn2-c2ccccc2)n1	M1 ag 2.5 (no result: mHtt clearance, D1 allo mod) | M1 agonist conf inconclusive | M4 ag counter inactive
CC(Oc1ccc(Cl)cc1Cl)C(=O)Nc1ccncc1 (configuration not stated)	M1 ag 7.3 (no result: mHtt clearance) | M1 agonist conf inactive | M4 ag counter inactive
COc1ccc(CNc2nc3c(c(=O)n(Cc4ccc(Br)cc4)c(=O)n3C)n2C)cc1	M1 ag 3.4, D1 allo mod -2.7 | M1 agonist conf inactive | M4 ag counter inactive
COc1ccccc1OCC(O)Cn1c(Br)nc2c1c(=O)[nH]c(=O)n2C (configuration not stated)	M1 ag 4.03 | M1 agonist conf inactive | M4 ag counter inactive
COc1ccc(-c2nc(-c3ccc(NC(=O)c4ccncc4)cc3)no2)cc1OC	M1 ag 3.8, D1 allo mod -6.7 (no result: mHtt clearance) | M1 agonist conf inactive | M4 ag counter inactive
O=C(Nc1sc2c(c1C(=O)NC1CC1)CCCCCC2)c1ccco1	none
CC(=O)c1c(C)nn(CC(O)Cn2c3c(c4cc(C)ccc42)CCCC3=O)c1C (configuration not stated)	M1 ag 5.2 | M1 agonist conf -42 | M4 ag counter inactive
CCOC(=O)c1cnc(SC)nc1Sc1cc(Cl)ccc1Cl	none (no result: M1 ag, M1 antagonist, D1 allo mod)
COc1ccc2[nH]c(=O)c(CN(Cc3nnnn3Cc3ccc(F)cc3)CC3CCCO3)cc2c1 (configuration not stated)	M1 ag 2.61 | M1 agonist conf inactive | M4 ag counter inactive
Cc1cc2c(c(=O)o1)C1(C(=O)N(CC(=O)O)c3ccccc31)C(C#N)=C(N)O2 (configuration not stated)	M1 ag 18 | M1 agonist conf 60 | M4 ag counter inactive
COCCNC(=O)C(c1ccc(C)o1)N(CC1CCCO1)C(=O)Cn1nnc2ccccc21 (configuration not stated)	M1 ag 1.86 (no result: D1 allo mod) | M1 agonist conf inconclusive | M4 ag counter inactive
c1ccc(N(c2ccccc2)c2nc(N3CCCC3)nc(-n3ccnc3)n2)cc1	none
CCSc1nnc(NC(=O)c2ccccn2)s1	M1 ag 11.2, D1 allo mod -5.84 (no result: mHtt clearance) | M1 agonist conf inconclusive | M4 ag counter inactive
Cc1ccc(CNC(=O)CSc2nc3ccccc3c3nc(C)nn23)cc1	none (no result: M1 ag, M1 antagonist, D1 allo mod)
O=C(Nc1ccc(N2CCOCC2)c(Cl)c1)c1ccc(Br)o1	M1 ag 11, M1 antagonist -2.5, D1 allo mod -5 | M1 agonist conf inactive | M4 ag counter inactive
COc1ccc(C2N3CC4(C)CN2CC(C)(C3)C4O)cc1 (configuration not stated)	none
Cc1c(NC(=O)CSc2ncn[nH]2)c(=O)n(-c2ccccc2)n1C	none (no result: M1 ag, M1 antagonist, D1 allo mod)
Cc1nnc(SC(C)C(=O)Nc2ccc(S(=O)(=O)N3CCCCCC3)cc2)s1 (configuration not stated)	M1 ag -2.46 | M1 agonist conf inconclusive | M4 ag counter inconclusive
CCn1c(SCc2nc3cc(OC)c(OC)cc3c(=O)[nH]2)nnc1-c1ccncc1	none
O=C1CC(c2ccccc2)CC(O)=C1C=NCCN1CCN(C(=O)Nc2ccccc2)CC1 (configuration not stated)	none
Cn1c(-c2ccc(Br)o2)nc2ccccc21	none
O=C(COC(=O)C1CCN(C(=O)c2ccc(Cl)cc2)CC1)c1ccco1	none
CCn1c(SCC(=O)N2CCCc3ccccc32)nc2ccccc2c1=O	M1 ag 3.1 (no result: mHtt clearance) | M1 agonist conf inactive | M4 ag counter inactive
COc1ccccc1-n1c(=O)[nH]c2c(C(N)=O)nc(C3CCCCC3)nc21	none (no result: mHtt clearance)
COc1ccc(-c2cc(C(F)(F)F)n3nc(C(=O)Nc4cc(C)on4)cc3n2)cc1OC	M1 ag 24 | M1 agonist conf 179 | M4 ag counter inactive
CCn1c(SCC(=O)N2CCN(c3ccc(F)cc3)CC2)nnc1-c1ccncc1	none (no result: D1 allo mod)
Cc1n[nH]c(C)c1N1C(=O)c2cccc3c(N4CCCCCC4)ccc(c23)C1=O	M1 ag 451, M1 antagonist -14 | M1 agonist conf 2972 | M4 ag counter 2513
CCOC(=O)Cn1c(=O)oc2cc(S(=O)(=O)Nc3ccc(F)cc3)ccc21	M1 ag 3.8 (no result: mHtt clearance) | M1 agonist conf inactive | M4 ag counter inactive
Cc1ccc(-c2csc(N3CCC(NS(=O)(=O)c4ccc5c(c4)OCCO5)CC3)n2)cc1	none (no result: mHtt clearance)
Cc1nc(SCC#N)c2c3c(sc2n1)CCC3	none (no result: D1 allo mod)
CCCCOC(=O)C(C)c1c(C)[nH]c(=S)[nH]c1=O (configuration not stated)	none
O=C(CCc1nc2ccccc2c(=O)[nH]1)N1CCN(C/C=C/c2ccccc2)CC1	M1 ag 9.42 (no result: mHtt clearance) | M1 agonist conf inactive | M4 ag counter inactive
C1=C(CCNc2ncnc3nc[nH]c23)CCCC1	M1 ag 2.72 (no result: mHtt clearance) | M1 agonist conf inconclusive | M4 ag counter inactive
CC(=O)N1C2CCCCC2S[C@H]2CCCCC21 (some centres not stated)	none (no result: mHtt clearance, D1 allo mod)
Cc1cc(C)c2nc(NC3=NCN(CCN4CCOCC4)CN3)nc(C)c2c1	none (no result: mHtt clearance)
O=C(Nc1ccccc1)Nc1ccc(S(=O)(=O)N2CCCCC2)cc1	M1 ag 3.49 | M1 agonist conf inactive | M4 ag counter inactive
COc1ccc(N2C(=O)CC(Sc3nc(C)c4c(n3)CCCC4)C2=O)cc1 (configuration not stated)	M1 ag 2.2 | M1 agonist conf inactive | M4 ag counter inactive
Cc1ccc(-c2nc3cnccn3c2Nc2c(C)cccc2C)o1	none (no result: M1 ag, M1 antagonist, D1 allo mod)
CCOC(=O)N1CCN(C(=O)CSc2nc3ccccc3c(=O)n2-c2ccccc2)CC1	M1 ag 3.8 | M1 agonist conf inconclusive | M4 ag counter inconclusive
CCCCS(=O)(=O)Nc1ccc(Cc2ccncc2)cc1	M1 ag 3.2 | M1 agonist conf inconclusive | M4 ag counter inactive
CCCCCn1c(Sc2ccccc2)nc2c1c(=O)[nH]c(=O)n2C	none (no result: M1 ag, M1 antagonist, D1 allo mod)
O=C(O)CCCC(=O)N1CCN(C(c2ccccc2)c2ccccc2)CC1	none (no result: mHtt clearance, D1 allo mod)
CCc1nnc(N2CCN(c3ncnc4c3oc3ccccc34)CC2)s1	M1 ag 9.9, M1 antagonist -4 (no result: mHtt clearance) | M1 agonist conf inactive | M4 ag counter inactive
Cc1ccc(NC(=O)CSc2nnc(-c3ccc(S(=O)(=O)N4CCCC4)cc3)o2)cc1C	none (no result: mHtt clearance)
COc1ccc(S(=O)(=O)N(CCN2CCOCC2)Cc2cc(OC)ccc2OC)cc1	none
Cn1c(C(=O)NCCN2CCc3ccccc3C2)cc2c(=O)n(C)c3ccccc3c21	M1 ag 2.91 (no result: mHtt clearance) | M1 agonist conf inconclusive | M4 ag counter inactive
Cc1ccc(CNC(=O)C2CC(c3cccc([N+](=O)[O-])c3)=NO2)o1 (configuration not stated)	none (no result: M1 ag, M1 antagonist, D1 allo mod)
